One assay deals with FXR:RXRa (NR concentration 270 nM, RXRa partner concentration 90 nM). Description: PBM binding z-score (relative to random genomic background probes); higher = stronger binding; sequences stand for … in GC…GCGATTGACAGCGTAGAATGAAGG
The method, boiled down: (§1)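 Binding z-scores take random background probes as their reference. They come from custom Agilent 4×180K protein-binding microarrays incubated 1 h with ligand-free nuclear receptor dimers, with antibodies against each partner (one per run) detecting binding. Scanned fluorescence was regression-normalized.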
For TGAATGAGGTTACAAGATCAGGGAACGTTGCAAA, the PBM binding z-score stood at 1.8.
As to CCTCGGAGGACAGAAGGACAGAGCTGTCCGCTTT, the PBM binding z-score was -0.348.
Same read-out and setting: in the case of ATCCAAAGGTCGTGAGGTGAGTATACAGAAAGGC it was 5.79; in that of CCTTACGGGTGACGAGGTTATAGCACGACGAGCG, 0.791; in that of CCGACTGGGGCAAGGTTACGATAACGCACAGCCA, 0.216.
On the same count and under the same terms, for TATACAGGGTGAAAGGCCAGAGTACGAATGTCGA the value was 0.996; for CAAACTAGATCAAAGGTCAAAGTCGAGCCAACCA, 5.73; for TCTTGTAGATCAACCAGGTTAAGAAAGCCTGAGT, 0.429.
On to TTAATGAGGTTAAAGATCAGGGAACGTGGCGTCG, for which the PBM binding z-score is 3.44.
The same measure, in the same setting: for ACTCGGCGGACAAAGGTCAGAGCTACGCCAGTGA the value was 3.34; for TCTATGAGTTGATTAGGGCAACCGAAACAGCGGA, 0.319.
On the same count and under the same terms, for ATCTCTAGGTAACGAAGTTCAGTGAATGCCGAAC the value was 0.145; for CTCGAAAGGTCGGTTGAGTTGAGTATACGGATAA, 2.22.
Sequence ACTATTAGTTGATTTAGGGCAACCGATACGACGC showed a PBM binding z-score of 0.352.
On the same count and under the same terms, for AGAATGAGGTTATTGAGATCAGGGAATTGCGGTC the value was 2.32; for ATCTCTAGGTAAGACTCAGTTCAGTGAAGAACGC, 0.226.
Still for that read-out and setting: for CCTATTAGTTGACCATACGGGCAACCGAAGCTCG the value was 0.382; for TTACCAAGGTGAAAGGTCCTTGATGCACGCCTTG, 1.03.
On the same count and under the same terms, for CCTAGTTGGTCCAGGTCACACACGCTATAGGTAC the value was 1.93; for CCTCGGAGGACAGGAGGTCAGAGCTGTCCGCTTT, 1.56.
On to GTACCAAGGTGAATAGATCGTTGATGAGTAGGCG, for which the PBM binding z-score was 0.377.
The same measure, in the same setting: in the case of CCTACTGGGCCACGAAAGGTCGTTGATTCAGTGA it was 0.933.
The same measure, in the same setting: for CAAACTGGGTCACCGGAAGGTCAAAGTCCGCATG the value was 5.54; for TCTCGGAGGACACGCAGGTCAGAGCTTTCCAGAG, 0.587.
Same read-out and setting: in the case of CCGAGTAGGTTATCGGGCATTCAGGCAACGGTGA it was 0.12; in that of TCTTGTAGGTCAACAGGAGGTTAAGAAAGATCGA, 5.53.
TGAATTAGGTTAAAGATCAGGGAACGTGGCGTCG registered a PBM binding z-score of 0.694.
As for ATTCAAAGTTCATCTAGGTAACGTAAGATATGCT, the PBM binding z-score turned out to be 6.71.
In the case of TAGCCTAGGTGATGCGGGCCAGTATAGTGTCGGC, the PBM binding z-score was -0.724.
Same read-out and setting: in the case of TAGCCTAGGTCCTGGGCCAGTATACCACGCGAAC it was -0.638.
On the same count and under the same terms, for CCTATTAGTTGACCATAAGGGCAAGCGAAGCTCG the value was 0.766; for GGAACGCGGGCAAGTTGATAGCAGAGTTTGATGG, -0.639; for TCATATAGGTAATACAGGTGAATGTCGGCATCTA, 1.12.
The same measure, in the same setting: for ATCGAAAGGTCGACGAGGTGAGTTTACACCGTTT the value was 4.66; for ATATGTAGGTTATCGGGTCATTCAGTTTGCGCAT, 2.98; for ACAGACAGGTGAGTGAAGGTAACGCAGCTGGACG, 0.617.
CGTCCAAGGTCAGCAGATCAGTGAAAGCGACGTG returned a PBM binding z-score of 5.09.
The same measure, in the same setting: for AGAATGAGGTTACCAAAGATCCGGGAAACGCTTG the value was 1.58; for AGAACGAGGGCAATGAGTTGCTAGCACGGGTGGC, 0.0307; for CAAACTAGGTCAAAGGTAAAAGTCGAGCCAACCA, 5.4.

A further assay deals with LXRa:RXRa (NR concentration 270 nM, RXRa partner concentration 90 nM). The description is as above. The method, boiled down: as §1
TGAATGAGGTTACAAGATCAGGGAACGTTGCAAA registered a PBM binding z-score of 1.28.
Same read-out and setting: for CCTCGGAGGACAGAAGGACAGAGCTGTCCGCTTT the value was -0.559; for ATCCAAAGGTCGTGAGGTGAGTATACAGAAAGGC, 4.82; for CCTTACGGGTGACGAGGTTATAGCACGACGAGCG, 0.766.
Still for that read-out and setting: in the case of CCGACTGGGGCAAGGTTACGATAACGCACAGCCA it was 0.654; in that of TATACAGGGTGAAAGGCCAGAGTACGAATGTCGA, 0.959.
Sequence CAAACTAGATCAAAGGTCAAAGTCGAGCCAACCA gave a PBM binding z-score of 5.82.
Still for that read-out and setting: for TCTTGTAGATCAACCAGGTTAAGAAAGCCTGAGT the value was 0.506; for TTAATGAGGTTAAAGATCAGGGAACGTGGCGTCG, 3.14.
Same read-out and setting: for ACTCGGCGGACAAAGGTCAGAGCTACGCCAGTGA the value was 3.79; for TCTATGAGTTGATTAGGGCAACCGAAACAGCGGA, 0.351.
On the same count and under the same terms, for ATCTCTAGGTAACGAAGTTCAGTGAATGCCGAAC the value was 0.276; for CTCGAAAGGTCGGTTGAGTTGAGTATACGGATAA, 1.48; for ACTATTAGTTGATTTAGGGCAACCGATACGACGC, 0.0302.
As to AGAATGAGGTTATTGAGATCAGGGAATTGCGGTC, the PBM binding z-score was 1.71.
On the same count and under the same terms, for ATCTCTAGGTAAGACTCAGTTCAGTGAAGAACGC the value was 0.477.
Same read-out and setting: in the case of CCTATTAGTTGACCATACGGGCAACCGAAGCTCG it was 0.294.
Still for that read-out and setting: for TTACCAAGGTGAAAGGTCCTTGATGCACGCCTTG the value was 1.02.
As for CCTAGTTGGTCCAGGTCACACACGCTATAGGTAC, the PBM binding z-score is 2.22.
Turning to CCTCGGAGGACAGGAGGTCAGAGCTGTCCGCTTT, the PBM binding z-score amounted to 1.79.
On the same count and under the same terms, in the case of GTACCAAGGTGAATAGATCGTTGATGAGTAGGCG it was 0.133; in that of CCTACTGGGCCACGAAAGGTCGTTGATTCAGTGA, 1.81; in that of CAAACTGGGTCACCGGAAGGTCAAAGTCCGCATG, 5.51.
Still for that read-out and setting: for TCTCGGAGGACACGCAGGTCAGAGCTTTCCAGAG the value was 0.453; for CCGAGTAGGTTATCGGGCATTCAGGCAACGGTGA, 0.322.
Still for that read-out and setting: for TCTTGTAGGTCAACAGGAGGTTAAGAAAGATCGA the value was 4.75; for TGAATTAGGTTAAAGATCAGGGAACGTGGCGTCG, 0.724; for ATTCAAAGTTCATCTAGGTAACGTAAGATATGCT, 6.24.
TAGCCTAGGTGATGCGGGCCAGTATAGTGTCGGC had a PBM binding z-score of -0.891.
Take TAGCCTAGGTCCTGGGCCAGTATACCACGCGAAC: the PBM binding z-score is -1.08.
Sequence CCTATTAGTTGACCATAAGGGCAAGCGAAGCTCG registered a PBM binding z-score of 0.114.
The same measure, in the same setting: for GGAACGCGGGCAAGTTGATAGCAGAGTTTGATGG the value was -0.548; for TCATATAGGTAATACAGGTGAATGTCGGCATCTA, 1.39.
Regarding ATCGAAAGGTCGACGAGGTGAGTTTACACCGTTT, the PBM binding z-score was determined as 3.45.
The same measure, in the same setting: for ATATGTAGGTTATCGGGTCATTCAGTTTGCGCAT the value was 3.41; for ACAGACAGGTGAGTGAAGGTAACGCAGCTGGACG, 0.126; for CGTCCAAGGTCAGCAGATCAGTGAAAGCGACGTG, 3.1.
The same measure, in the same setting: in the case of AGAATGAGGTTACCAAAGATCCGGGAAACGCTTG it was 2.04; in that of AGAACGAGGGCAATGAGTTGCTAGCACGGGTGGC, -0.027.
CAAACTAGGTCAAAGGTAAAAGTCGAGCCAACCA returned a PBM binding z-score of 4.12.

The values are drawn from the supplement of paper PMC6555819.
